Three compounds from PubChem BioAssay (NCATS) can be followed below.

SMILES strings stand for the structures. A number with no mark means an inactive call. Inconclusive results are not listed. Activity calls are given as the source filed them. Unless noted, calls follow the shape of the dose curve; as a rule, active = well fitted curve in the direction sought with a large enough effect; inconclusive = small, poorly fitted or top-dose-only effect, or another doubt; inactive = no such curve, though single readings can be large; an effect the other way counts as inactive or inconclusive.

The nature of experiment [1]: Cell Viability - HepG2 (AID 433; calls by dose curve;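 also: potency is read from the fitted curve at half-maximal effect; potency for ATP loss meaning cytotoxicity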). Conditions: qHTS. The method, boiled down:
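In this qHTS format, a 40 h, 37 °C compound incubation of HepG2 cells in complete medium precedes a 20 min CellTiter-Glo step at room temperature. Tamoxifen and doxorubicin serve as positive controls; Hill-equation fits yield AC50.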

A short description of experiment [2]: Cell Viability - HUV-EC-C (AID 542). Also: potency is read from the fitted curve at half-maximal effect; nearly all actives have a fitted effect of over 35% in size. Conditions: HUV-EC-C endothelial cell viability, qHTS; series mostly up to 92.2 µM. The method, boiled down: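 qHTS cytotoxicity: HUV-EC-C, 1000 cells/well, 5 hr settle, compound 40 hr 37 °C, CellTiter-Glo, luminescence. AC50 via Hill equation.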
A short description of experiment [3]: Cell Viability - Mesenchymal (AID 546).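 Also: cells exposed to compound for 40 hours before reading.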 The conditions noted are these: mesenchymal cells viability, qHTS; series mostly up to 91.7 µM. In short, it runs like this:
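Normal human renal glomerulus-derived kidney mesenchymal cells, 1000 per well in complete medium, were treated with compounds for 40 hr at 37 °C. Viability was read as intracellular ATP by CellTiter-Glo luminescence; AC50 values came from Hill-equation fits of qHTS concentration-response data.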

Experiment [4] in a line: Cell Viability - LYMP2-004 (AID 966).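 Also: plate controls were DMSO only for no effect and tetraoctylammonium bromide control for full effect; nearly all actives have a fitted effect of over 65% in size.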 Conditions: LYMP2-004 lymphoblastoid cell viability, qHTS; series mostly up to 92.2 µM. In short, it runs like this: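 Cells seeded 2500/well, rested 5 hr at 37 C, dosed across a concentration series, incubated 24 hr at 37 C, then CellTiter-Glo added for 30 min at room temperature and luminescence read. Hill fitting gave AC50.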
Experiment [5] can be described thus: Cell Viability - LYMP2-005 (AID 967).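 Also: plate controls were DMSO only for no effect and 92 µM tetraoctylammonium bromide control for full effect.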 Conditions: LYMP2-005 lymphoblastoid cell viability; series mostly up to 92.2 µM. The method, boiled down:
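Luciferase-based ATP quantitation served as the viability measure in human lymphoblastoid LYMP2-005 cells exposed to test compounds for 24 h at 37 C in complete culture medium. Potency (AC50) was obtained by fitting concentration-response curves with the Hill equation.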

Experiment [6] can be described thus: Cell Viability - LYMP2-019 (AID 973).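 Also: 0% = DMSO alone and full effect = 92 µM tetraoctylammonium bromide; nearly all actives have a fitted effect of over 55% in size.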 Conditions: LYMP2-019 lymphoblastoid cell line viability; series mostly up to 92.2 µM. The method, boiled down:
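Luminescent ATP read-out (CellTiter-Glo, 30 min room temperature) served as the viability measure after 24 hr treatment of lymphoblastoid cells at 37 C. Concentration-response data were fitted to the Hill equation for AC50.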

The target of experiment [7] is Tumor necrosis factor (Homo sapiens) (UniProt P01375). Put plainly: qHTS assay to identify small molecules that stimulate Tumor Necrosis Factor-alpha (TNF-alpha) secretion (AID 651757; active = well fitted curve in the direction sought with a large enough effect in the signal ratio; the % refers to the signal ratio; also: 0% is about no effect). Conditions: Human cells, HTRF 665/615 ratio; series mostly up to 92.2 µM. In short, it runs like this: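 Read-out is HTRF, a TR-FRET sandwich of cryptate- and XL665-labeled anti-TNF-alpha antibodies detecting cytokine secreted by THP-1 cells. Cells had been incubated with test compounds at 37 C for 17 hrs beforehand.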

Experiment [8] in a line: qHTS assay to identify small molecules that stimulate interleukin-8 (IL-8) secretion (AID 651758; active = well fitted activation curve with a large enough effect in the signal ratio; the % refers to the signal ratio; also: 0% is about no effect). Conditions: HTRF ratio (665/615); series mostly up to 92.2 µM. The method, boiled down:
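THP-1, 2000 cells/well; cpd 16 h, 37 C; add cryptate + XL665 anti-IL-8 Abs; RT 1-3 h; TR-FRET read.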
In general terms: Quantitative high-throughput screening tests each substance at several concentrations.

Experiment [9] deals with Cytochrome P450 2D6 (Homo sapiens) (UniProt P10635). Put plainly: qHTS Assay for Inhibitors and Substrates of Cytochrome P450 2D6 (AID 891). Also: potency is read from the fitted curve at half-maximal effect; nearly all actives have a fitted effect of over 60% in size. The conditions noted are these: recombinant CYP2D6, luciferin-ME EGE luminescence; series mostly up to 57.1 µM. In short, it runs like this: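 Human CYP2D6 (5 nM) with 30 uM Luciferin-ME EGE (at Km) in 100 mM KPO4, compound preincubated 10 min, then NADPH regeneration system for 60 min at room temperature. Luciferin read by luminescence; normalized to 1.43 uM quinidine.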

Experiment [10] is described as follows: Cell Viability - SK-N-SH (AID 435; calls by dose curve;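 also: potency is read from the fitted curve at half-maximal effect; compound exposure lasted 40 h at 37 °C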). Conditions: SK-N-SH neuroblastoma cell viability qHTS. The method, boiled down: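 Human neuroblastoma line, 40 h exposure at 37 °C, ATP quantified via luciferase luminescence; DMSO and 100 uM tamoxifen define 0 and 100% inhibition for AC50 fitting.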
Experiment [11] in a line: Cell Viability - N2a (AID 540).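 Also: plate controls were DMSO alone for no effect and tamoxifen control for full effect; nearly all actives have a fitted effect of over 45% in size.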 Conditions: N2a mouse neuroblastoma cell viability; at 92.2 µM (top of the series). The method, boiled down: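 Luminescent ATP signal (CellTiter-Glo, 20 min at room temperature) served as the viability read-out after N2a cells were treated with compounds for 40 hours at 37 °C. Concentration-response data were fitted to the Hill equation for AC50.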

Experiment [12] is described as follows: Cell Viability - NIH 3T3 (AID 541). Also: potency is read from the fitted curve at half-maximal effect; nearly all actives have a fitted effect of over 25% in size. The conditions noted are these: NIH 3T3 cell viability, qHTS; activity change, negative = cytotoxicity: at 92.2 µM (top of the series). In short, it runs like this: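 Luminescent ATP signal (CellTiter-Glo) served as the viability read-out after NIH 3T3 cells were exposed to compounds over a concentration range for 40 hr at 37 °C. Hill-equation modelling of concentration-response data gave AC50.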

A short description of experiment [13]: Cellular Toxicity (caspase-3) HepG2 (AID 654).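 Also: cells exposed to compound for 16 hours before reading.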 The conditions noted are these: HepG2 caspase-3 activation, luminescence, 0% = DMSO only, 100% = tamoxifen; series mostly up to 92.2 µM. In short, it runs like this: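 Cells plated 5 hr at 37 °C, compound added, incubated 16 hr at 37 °C. Caspase-Glo 3/7 reagent followed, 20 min at room temperature, then luminescence read. Activation scored as signal increase; AC50 from Hill fit.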

Experiment [14] can be described thus: Cellular Toxicity (caspase-3) Jurkat (AID 655).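 Also: cells exposed to compound for 16 h at 37 °C before reading.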 The conditions noted are these: Jurkat caspase-3 activation, luminescence, DMSO = 0%, tamoxifen = 100%; at 92.2 µM (top of the series). In short, it runs like this:
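qHTS in human Jurkat T-cell leukemia line: 16 hr compound treatment at 37 °C, caspase-3/7 activity measured by Caspase-Glo luminescence. AC50 derived from Hill equation.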

Experiment [15] in a line: Cellular Toxicity (caspase-3) SHSY5Y (AID 657).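 Also: cells exposed to compound for 16 hours at 37 °C.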 The conditions noted are these: SH-SY5Y caspase-3 activation, DMSO zero, 10 µM staurosporine = 100%; series mostly up to 91.7 µM. In short, it runs like this:
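Readout: caspase-cleaved peptide-aminoluciferin substrate driving luciferase light in SH-SY5Y neuroblastoma cells after 16 h treatment. Response normalized to DMSO and 10 uM staurosporine controls.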

Experiment [16] can be described thus: Cellular Toxicity (caspase-3) BJ (AID 658).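 Also: cells exposed to compound for 16 hours.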 Conditions: BJ fibroblasts, luminescence, normalized: DMSO 0%, staurosporine 100%; series mostly up to 91.7 µM. In short, it runs like this: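 Luminescent aminoluciferin-substrate cleavage reports caspase 3/7 activity in normal human BJ fibroblasts after 16 hr compound exposure at 37 °C. Normalized to DMSO (basal) and 10 uM staurosporine (100%); AC50 from Hill fit of concentration-response.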

Experiment [17] can be described thus: Cellular Toxicity (caspase-3) MRC-5 (AID 659). Conditions: MRC-5 cells, luminescence, normalized: DMSO 0%, 10 µM staurosporine 100%; series mostly up to 91.7 µM. In short, it runs like this:
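Luminescence from caspase-cleaved aminoluciferin substrate (Caspase-Glo 3/7, 1 hr RT) reports caspase 3/7 activity in MRC-5 lung fibroblasts after 16 hr compound exposure. Normalized to DMSO basal and 10 uM staurosporine as 100%; AC50 from Hill fits.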

Experiment [18] in a line: Cellular Toxicity (caspase-3) Mesangial (AID 660).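 Also: combined caspase 3 and 7 activity read by Caspase-Glo luminescence; cells exposed to compound for 16 h before the caspase read.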 Conditions: mesangial cells, normalized: DMSO 0%, 100 µM tamoxifen 100%; series mostly up to 91.7 µM. In short, it runs like this:
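Mesangial cells, 1000/well, 5 h settle at 37 °C; compound 16 h, 37 °C; Caspase-Glo 3/7 reagent 20 min RT; luminescence. Norm.: DMSO = 0%, tamoxifen 100 uM = 100%. AC50, Hill fit.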

Experiment [19] is described as follows: Cellular Toxicity (caspase-3) SK-N-SH (AID 661).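 Also: cells exposed to compound for 16 hours.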 Conditions: SK-N-SH caspase-3 activation, qHTS, DMSO as zero, staurosporine as full; series mostly up to 91.7 µM. In short, it runs like this: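 Human neuroblastoma SK-N-SH, 1500 cells/well, 5 hr pre-incubation, then compound 16 hr, 37 °C. Caspase-Glo 3/7 reagent, 1 hr RT, luminescence. Norm. to DMSO/10 uM staurosporine; Hill-fit AC50.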

Experiment [20] in a line: Cellular Toxicity (caspase-3) Hek293 (AID 664).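 Also: cells exposed to compound for 16 h at 37 °C before readout.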 Conditions: HEK293 caspase-3 activation, DMSO = 0%, 100 µM tamoxifen = 100%; series mostly up to 92.2 µM. The method, boiled down: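 Cells plated, 5 hr at 37 °C; compounds added; 16 hr at 37 °C; Caspase-Glo 3/7 reagent, 20 min RT; luminescence read. Activation expressed relative to DMSO and 100 uM tamoxifen, AC50 by Hill model.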

Cytochrome P450 2D6 (Homo sapiens), sequence (P10635 whole entry, looked up): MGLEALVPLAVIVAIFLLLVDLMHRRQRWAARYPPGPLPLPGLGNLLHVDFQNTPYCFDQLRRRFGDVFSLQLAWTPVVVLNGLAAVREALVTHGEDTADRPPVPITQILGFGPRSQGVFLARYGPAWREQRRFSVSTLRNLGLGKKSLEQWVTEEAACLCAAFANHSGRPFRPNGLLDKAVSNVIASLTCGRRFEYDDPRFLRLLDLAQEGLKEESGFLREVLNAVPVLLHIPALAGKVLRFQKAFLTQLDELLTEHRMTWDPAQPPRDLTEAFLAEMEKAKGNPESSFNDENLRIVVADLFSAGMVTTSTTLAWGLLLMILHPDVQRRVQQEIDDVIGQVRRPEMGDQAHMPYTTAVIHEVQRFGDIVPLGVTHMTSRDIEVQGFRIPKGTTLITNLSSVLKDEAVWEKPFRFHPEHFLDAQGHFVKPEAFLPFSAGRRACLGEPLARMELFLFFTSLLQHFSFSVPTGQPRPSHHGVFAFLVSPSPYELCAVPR
Tumor necrosis factor (Homo sapiens), sequence (P01375 whole entry, looked up): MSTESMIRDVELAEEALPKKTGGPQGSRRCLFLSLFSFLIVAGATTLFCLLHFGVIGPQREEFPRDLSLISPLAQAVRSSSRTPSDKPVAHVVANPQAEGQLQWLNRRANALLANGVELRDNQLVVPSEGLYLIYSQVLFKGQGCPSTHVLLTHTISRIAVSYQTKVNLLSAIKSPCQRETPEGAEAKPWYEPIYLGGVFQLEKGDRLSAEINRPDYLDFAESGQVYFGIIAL

Consider `CCCCCCCCCc1ccc(O)cc1`, for which the figures for the Potency in experiment [1] and in [2] were greater than 92 µM and 31.6 µM (active), respectively. Moreover, the result in [3] and in [7] was inactive. The Potency entry in experiment [4], in [5], in experiment [6] and in [8] was “inactive” in each case.

As to `CN1C[C@H](CO)C=C2c3cccc4[nH]cc(c34)C[C@@H]21`, in [9], the Potency was 0.126 µM (active).

For `O=C1C(Cl)=C(Cl)C(=O)C(Cl)=C1Cl`, the Potency in experiment [10] was 40.5 µM (active); in [12], 31.6 µM (active). Also, the activity change, negative = cytotoxicity in [11] was -88.2% (active). For the same compound, the result in experiment [13], in experiment [15], in experiment [16], in [17], in experiment [18] and in [19] was inactive. In addition, the compound was called inactive in experiment [20]. Further, the caspase-3 activation in [14] was -9.68%.
